This is part of a sample that, as a whole, favours compounds with a hit. Of some 83,000 tested, about 20% had one in any assay.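 Method: cells in 96-well plates; compound added at one concentration; 48 h incubation; percent growth measured; values under 10 scored active.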 Values without a mark were called inactive. Active and inactive are the calls of the source.

The subject of the assay is HL-60(TB) leukemia. As to the kind of experiment: NCI-60 one-dose screen, 48 h (100 = growth as untreated, 0 = no growth, -100 = all killed). The following applies: 10 µM unless noted.
With `O=C(N/N=C/c1ccc(-c2cccc([N+](=O)[O-])c2)s1)c1[nH]c2ccc(Br)cc2c1-c1ccccc1`, the growth is 81.4%.
The value for `OCCCNc1oc(-c2ccccc2)nc1[P+](c1ccccc1)(c1ccccc1)c1ccccc1` was -35.8% (active); that for `CC(C)Sc1nc(NCCc2c[nH]c3ccccc23)c(C#N)c(-c2ccc(F)cc2)n1` was 27%.
Under `Cn1cc(-c2cc3nc(-c4c[nH]c5ccccc45)cc(N)n3n2)c2cc(Cl)ccc21` stands -24.8% (active).
The value for `COC(=O)c1c(C(=O)OC)c2ccc3c4ccccc4ccc3n2c1C(=O)OC` was 111%.

The values are drawn from PubChem BioAssay (NCI).
